# Measured values from PubChem BioAssay (Tox21).
# Results filed as inconclusive are left out. Values without a mark were called inactive. The source made the active and inactive calls. Calls follow the shape of the dose curve; as a rule, active = well fitted inhibition curve with a large enough effect in the repeat runs; inconclusive = weak or mixed curves, or effect the other way; inactive = no such curve, though single readings can be large or run the other way.
# Target: Nuclear receptor subfamily 1 group I member 3 (Homo sapiens) (UniProt Q14994)
# Sequence (Q14994 whole entry, looked up): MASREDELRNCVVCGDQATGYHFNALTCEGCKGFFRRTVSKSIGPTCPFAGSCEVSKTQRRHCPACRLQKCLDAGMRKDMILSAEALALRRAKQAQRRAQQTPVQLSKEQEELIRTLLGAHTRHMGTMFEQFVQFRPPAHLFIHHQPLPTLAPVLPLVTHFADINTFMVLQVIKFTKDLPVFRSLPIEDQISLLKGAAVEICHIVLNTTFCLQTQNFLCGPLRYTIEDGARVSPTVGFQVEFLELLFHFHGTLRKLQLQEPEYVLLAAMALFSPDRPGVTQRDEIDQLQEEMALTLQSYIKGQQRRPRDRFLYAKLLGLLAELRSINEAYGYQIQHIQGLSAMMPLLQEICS
# Assay: qHTS assay to identify small molecule antagonists of the constitutive androstane receptor (CAR) signaling pathway (AID 1224838);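 also: HepG2 cells stably expressing hCAR with CYP2B6 luciferase reporter stimulated by CITCO; nearly all actives have a fitted effect of over 40% in size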
# Settings: HepG2-CYP2B6-hCAR luciferase, CITCO-stimulated, 24 h; series mostly up to 92.4 µM; activity, negative = inhibition: at the top concentration
# Source text: U.S. Tox21 Program National Center for Advancing Translational Sciences [NCATS] NIH Chemical Genomics Center [NCGC] U.S. Environmental Protection Agency [EPA] National Institutes of Environmental Health Sciences [NIEHS] National Toxicology Program [NTP] U.S. Food and Drug Administration [FDA] Tox21 Assay Overview: The constitutive androstane receptor (CAR) is a nuclear receptor which regulates multiple drug metabolizing enzymes (DMEs) and transporters. Activating CAR will generally increase the transcription and subsequent translation of CYP2B6 and CYP3A4. These two DMEs represent about 50% of the drug metabolizing potential in the body. When CAR is deactivated, the metabolizing potential in the body will decrease, subsequently increasing the toxicity in the body or lowering the therapeutic potential of a pro-drug. Recently, there have also been studies performed indicating CARs role in energy metabolism and cancer therapy. Therefore, inhibiting CARs activity could have a potential effect on diabetes and cancer. Identifying environmental toxins and compounds which modulate CAR, through the use of the Tox21 10K compound collection, will be an important step in determining the toxicity and potential therapeutic effects these factors will have on the human body.
# Tox21 Assay Protocol Summary: A double-stable (hCAR and CYP2B6-2.2kb) transfected cell line, derived from human hepatoma (HepG2) cells, was utilized for the duration of the quantitative high-throughput screens. The HepG2-CYP2B6-hCAR cells suspended in DMEM culture medium supplemented with 10% FBS, 5 ug/mL blasticidin, 0.5 mg/mL geneticin, 100 U/mL penicillin and 100 ug/mL streptomycin were dispensed at 2500 cells/4 uL/well in 1536-well white solid bottom plates using a Multidrop Combi. After the assay plates were incubated at 37 C/5% CO2 for 4 hrs, 23 nL of compounds at 15 concentrations (from 5-48 columns) or positive control (from 1 to 4 columns) were transferred to the assay plates using a Pintool station. One uL of CITCO, was added using a Flying Reagent Dispenser to generate a final concentration of 50 nM CITCO inside each well. After a 24 hr incubation period at 37 C/5% CO2, four uL of ONE-Glo reagent was added into the assay plates using a Flying Reagent Dispenser. After a 30 min incubation period at room temperature, the luminescence intensity in the assay plates was measured using a ViewLux plate reader.
# % is scaled to controls: 0 for no effect and ±100 for the full control effect; potency is read from the fitted curve at half-maximal effect.
Structure (SMILES),"activity, negative = inhibition",Potency
C/C=C1\C(=O)C[C@H]2[C@@H]3CCC4=CC(=O)CC[C@]4(C)[C@H]3CC[C@]12C,71.8% [at 42.5 µM],–
COC(=O)CCCC(=O)O,4.12%,–
C=C(C)C(=O)OCCC(C)OC(=O)C(=C)C (stereo not given),-3.71%,–
COC(C(=O)O)c1ccccc1 (stereo not given),-5.64%,–
COCCOC(=O)CC#N,-8.98%,–
CCN1CCCC1CNC(=O)c1cc(S(N)(=O)=O)ccc1OC (stereo not given),-4%,–
Cc1nc(-c2ccc(OCC(C)C)c(C#N)c2)sc1C(=O)O,-8.04% [at 42.5 µM],–
CCCCCCCCN(C)CCCCCCCC,-0.772%,–
CCCCC1CCCCC(=O)O1 (stereo not given),-7.23%,–
CCC(C)OC(=O)N1CCCCC1CCO (stereo not given),16.8%,–
CO,-6.41%,–
CN(C)CCn1nnnc1SCC1=C(C(=O)O)N2C(=O)[C@@H](NC(=O)Cc3csc(N)n3)[C@H]2SC1,4.56% [at 42.5 µM],–
CCOC(=O)Nc1ccc2c(c1)N(C(=O)CCN1CCOCC1)c1ccccc1S2,–,1.19 µM (active)
CC(C)(C)OC(=O)N1C[C@@H](F)C[C@H]1C(=O)O,3.59%,–
O=[N+]([O-])c1ccc(Oc2ccc([N+](=O)[O-])cc2)cc1,12.9%,–
CSc1nc(NC2CC2)nc(NC(C)(C)C)n1,32.4%,–
CC(CCO)CCCC(C)(C)O (stereo not given),–,27.3 µM (active)
CC(C)N1C(=O)c2ccccc2C1=O,-13.4%,–
CCCCCCCCCCCCCCC,7.45%,–
CC(O)CN(CCCN(C)C)CCCN(C)C (stereo not given),3.08%,–

Structure (SMILES),"activity, negative = inhibition",Potency
CC(C)c1cccc(O)c1,12.6%,–
C(=C(c1ccccc1)c1ccccc1)c1ccccc1,-8.75%,–
CCCc1ccccc1O,2%,–
CCN(CC)S(=O)(=O)c1ccc(C(=O)O)cc1,-13.9% [at 42.5 µM],–
CCCc1ccc(N)cc1,17.3%,–
Cc1onc(-c2ccccc2)c1-c1ccc(S(N)(=O)=O)cc1,4.1% [at 42.5 µM],–
C=C(C)[C@H]1CC=C(C)CC1,-5.04%,–
CCCCCCOC(=O)c1ccccc1O,4.78%,–
NC(=O)c1ncn([C@@H]2O[C@H](CO)[C@@H](O)[C@H]2O)c1O,6.64% [at 42.5 µM],–
CNC(=O)c1c(I)c(NC(=O)CCCCC(=O)Nc2c(I)c(C(=O)O)c(I)c(C(=O)NC)c2I)c(I)c(C(=O)O)c1I,-2.21% [at 42.5 µM],–
COC[C@H](c1ccc(C(F)(F)F)cc1)N1CCN(C2(C)CCN(C(=O)c3c(C)ncnc3C)CC2)C[C@H]1C,-5.82% [at 42.5 µM],–
O=C(O)c1cccc(C(=O)O)n1,-2.91%,–
NCCN1CCNC1=O,-4.35%,–
CCCCN(CCO)CCO,1.13%,–
OCC(CO)(CO)COCC(CO)(CO)CO,6.32%,–
NS(=O)(=O)c1cc2c(cc1Cl)NC(CSCc1ccccc1)=NS2(=O)=O,-14.9% [at 42.5 µM],–
CCN1CCN(c2cc3c(cc2F)c(=O)c(C(=O)O)cn3C2CC2)CC1,-19.7% [at 42.5 µM],–
FC(F)(F)C(F)(F)C(F)(F)C(F)(F)C(F)(F)C(F)(F)C(F)(F)C(F)(F)C(F)(F)C(F)(F)F,41.9% [at 8.39 µM],–
CC1=CCC2C(C1)C2(C)C (stereo not given),-1.22%,–
CC(C)CCCCCCN,-10.6%,–
